PubChem BioAssay (EPA / NIEHS)
Records with an inconclusive call do not appear. The source holds several records for some structures; these can differ, active in one and inactive in another. Activity calls are given as the source filed them. Rule for the calls, unless noted: active = hit-call score of the fitted dose curve at least 0.9, where 1 is the maximum; inactive = score below 0.9.

How the values were obtained:
[1] = ATG_TCF_b_cat_CIS: Attagene CIS-FACTORIAL HepG2 Assay for human T-Cell-Factor with beta-catenin (TCF/b-cat) (AID 2282965); conditions: HepG2 TCF/beta-catenin cis-reporter transcription, actives raise or lower the signal
Outline: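 HepG2 cells transiently transfected with multiple cis-promoter-regulated reporter transcription units, so endogenous transcription factor activity is measured. Reporter mRNA read 24 hours after dosing by RT-PCR, fluorescent labelling and capillary electrophoresis; bidirectional fitting against DMSO.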

[2] = ATG_TAL_CIS: Attagene CIS-FACTORIAL HepG2 Assay for human TAL Basal Promoter (AID 2282966); conditions: HepG2 Attagene cis-factorial TAL promoter reporter; actives raise or lower the signal;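 note: background control endpoint measuring basal TAL promoter reporter mRNA not a specific factor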
Outline: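 Readout: reporter mRNA, fluorescence by CE. System: HepG2, transient multi-reporter transfection, endogenous TF activity. Exposure: 24 h. Analysis: bidirectional, DMSO-normalized; background control.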

[3] = ATG_TGFb_CIS: Attagene CIS-FACTORIAL HepG2 Assay for human Transforming Growth Factor (TGF) (AID 2282967); conditions: HepG2 Attagene CIS TGFb reporter, mRNA transcription; actives raise or lower the signal
Outline: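 Transcript-level reporter readout: HepG2 transfectants, 24 h exposure, RNA to cDNA, reporter-specific PCR, fluorescent primer extension, capillary sizing against ROX standards. Gain- or loss-of-signal relative to DMSO.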

[4] = ATG_VDRE_CIS: Attagene CIS-FACTORIAL HepG2 Assay for human Vitamin D Receptor Element (VDRE) (AID 2282968); conditions: HepG2 VDRE cis-reporter transcription, actives raise or lower the signal
Outline: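 RT-PCR/CE readout of reporter mRNA; HepG2, transient transfection, 24 h dosing; DMSO baseline; bidirectional analysis.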

[5] = target: Nuclear receptor subfamily 1 group I member 3 (Homo sapiens) (UniProt Q14994); test: ATG_CAR_TRANS: Attagene TRANS-FACTORIAL HepG2 Assay for human Constitutive Androstane Receptor (CAR) (AID 2282969; active = hit-call score of the fitted dose curve at least 0.9, where 1 is the maximum;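 note: activators raise reporter mRNA above DMSO so AC50 marks induction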); conditions: HepG2 Attagene TRANS-FACTORIAL CAR reporter
Chain of Nuclear receptor subfamily 1 group I member 3 (Homo sapiens) (Q14994 whole entry, looked up, the tested form may be a part): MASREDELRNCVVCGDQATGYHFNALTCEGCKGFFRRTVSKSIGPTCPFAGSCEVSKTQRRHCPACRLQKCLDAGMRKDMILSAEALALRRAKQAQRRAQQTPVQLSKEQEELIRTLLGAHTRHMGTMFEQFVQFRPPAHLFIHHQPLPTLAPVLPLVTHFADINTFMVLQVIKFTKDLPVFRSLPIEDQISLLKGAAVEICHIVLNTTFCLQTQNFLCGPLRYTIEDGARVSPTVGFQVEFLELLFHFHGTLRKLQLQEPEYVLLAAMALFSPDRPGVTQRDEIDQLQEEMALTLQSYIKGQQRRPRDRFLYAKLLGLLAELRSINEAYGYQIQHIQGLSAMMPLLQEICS
Outline: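 HepG2 cells transiently transfected with multiplexed GAL4-UAS reporter units expressing chimeric NR-Gal4 proteins; compound exposure 24 h. Reporter mRNA measured by RT-PCR, 6-FAM labelling, HpaI digestion and capillary electrophoresis; gain-of-signal fitted against DMSO baseline.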

[6] = target: X-box-binding protein 1 (Homo sapiens) (UniProt P17861); test: ATG_Xbp1_CIS: Attagene CIS-FACTORIAL HepG2 Assay for human X-box Binding Protein 1 (XBP1) (AID 2282972); conditions: HepG2 XBP1 cis-element reporter, Attagene multiplex; actives raise or lower the signal
Chain of X-box-binding protein 1 (Homo sapiens) (P17861 whole entry, looked up): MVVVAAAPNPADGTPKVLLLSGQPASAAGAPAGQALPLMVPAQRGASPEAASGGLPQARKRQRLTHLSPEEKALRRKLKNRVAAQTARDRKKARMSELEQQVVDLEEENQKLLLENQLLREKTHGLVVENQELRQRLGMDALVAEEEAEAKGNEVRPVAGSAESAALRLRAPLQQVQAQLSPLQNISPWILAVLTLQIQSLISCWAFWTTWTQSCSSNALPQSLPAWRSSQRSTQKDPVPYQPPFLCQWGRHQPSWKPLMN
Outline: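 HepG2 cells transiently transfected with cis-regulated multiple reporter transcription units; endogenous transcription factor activity measured 24 hours after chemical dosing. Reporter mRNA quantified by RT-PCR, 6-FAM primer extension, HpaI digestion and capillary electrophoresis; bidirectional fitting versus DMSO.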

[7] = target: Androgen receptor (Homo sapiens) (UniProt P10275); test: ATG_AR_TRANS: Attagene TRANS-FACTORIAL HepG2 Assay for human Androgen Receptor (AR) (AID 2282973; active = hit-call score of the fitted dose curve at least 0.9, where 1 is the maximum); conditions: HepG2 Attagene TRANS-FACTORIAL AR reporter transcription
Chain of Androgen receptor (Homo sapiens) (P10275 whole entry, looked up, the tested form may be a part): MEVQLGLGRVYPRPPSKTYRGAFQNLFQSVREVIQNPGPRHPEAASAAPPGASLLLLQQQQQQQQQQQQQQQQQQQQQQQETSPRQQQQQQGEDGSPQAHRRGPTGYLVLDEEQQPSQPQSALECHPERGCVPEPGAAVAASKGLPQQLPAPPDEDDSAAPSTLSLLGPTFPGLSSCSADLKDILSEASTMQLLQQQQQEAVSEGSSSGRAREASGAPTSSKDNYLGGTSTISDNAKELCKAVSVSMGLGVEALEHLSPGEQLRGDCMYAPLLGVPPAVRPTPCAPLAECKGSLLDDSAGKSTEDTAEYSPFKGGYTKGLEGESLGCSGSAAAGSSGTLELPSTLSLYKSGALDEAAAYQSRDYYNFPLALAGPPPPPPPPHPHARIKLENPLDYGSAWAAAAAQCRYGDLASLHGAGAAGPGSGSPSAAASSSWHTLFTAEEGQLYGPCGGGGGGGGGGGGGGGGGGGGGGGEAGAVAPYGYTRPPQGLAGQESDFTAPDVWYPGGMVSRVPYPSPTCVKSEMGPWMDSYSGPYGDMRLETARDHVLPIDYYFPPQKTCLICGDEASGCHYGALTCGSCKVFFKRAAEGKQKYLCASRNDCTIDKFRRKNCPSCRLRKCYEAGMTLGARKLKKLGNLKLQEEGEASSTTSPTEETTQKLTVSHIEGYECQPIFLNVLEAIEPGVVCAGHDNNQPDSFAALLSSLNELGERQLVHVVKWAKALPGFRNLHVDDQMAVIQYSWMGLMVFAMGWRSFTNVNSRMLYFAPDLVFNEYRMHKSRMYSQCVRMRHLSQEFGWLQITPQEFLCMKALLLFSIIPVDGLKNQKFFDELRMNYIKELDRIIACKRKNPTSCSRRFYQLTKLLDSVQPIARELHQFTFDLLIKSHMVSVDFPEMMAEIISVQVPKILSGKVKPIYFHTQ
Outline: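 Transfected HepG2, 24 h treatment, chimeric NR-Gal4 driving GAL4-UAS reporters. mRNA induction by RT-PCR/capillary electrophoresis fluorescence; DMSO as negative control and baseline.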

[8] = ATG_M_19_TRANS: Attagene TRANS-FACTORIAL HepG2 Assay for M19 Transcription Factor (Internal Marker) (AID 2282974; active = hit-call score of the fitted dose curve at least 0.9, where 1 is the maximum); conditions: HepG2 Attagene TRANS-FACTORIAL M19 internal marker reporter
Outline: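 Fluorescence of 6-FAM-labelled reporter cDNA fragments, separated by capillary electrophoresis, served as the readout. These derived from HepG2 cells carrying transfected GAL4-UAS reporter units after 24 h dosing, with DMSO as negative control.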

[9] = target: Steroid hormone receptor ERR1 (Homo sapiens) (UniProt P11474); test: ATG_ERRa_TRANS: Attagene TRANS-FACTORIAL HepG2 Assay for human Estrogen-Related Receptor alpha (ERRa) (AID 2282971; active = hit-call score of the fitted dose curve at least 0.9, where 1 is the maximum); conditions: HepG2 Attagene TRANS reporter, ERRa transactivation
Chain of Steroid hormone receptor ERR1 (Homo sapiens) (P11474 whole entry, looked up, the tested form may be a part): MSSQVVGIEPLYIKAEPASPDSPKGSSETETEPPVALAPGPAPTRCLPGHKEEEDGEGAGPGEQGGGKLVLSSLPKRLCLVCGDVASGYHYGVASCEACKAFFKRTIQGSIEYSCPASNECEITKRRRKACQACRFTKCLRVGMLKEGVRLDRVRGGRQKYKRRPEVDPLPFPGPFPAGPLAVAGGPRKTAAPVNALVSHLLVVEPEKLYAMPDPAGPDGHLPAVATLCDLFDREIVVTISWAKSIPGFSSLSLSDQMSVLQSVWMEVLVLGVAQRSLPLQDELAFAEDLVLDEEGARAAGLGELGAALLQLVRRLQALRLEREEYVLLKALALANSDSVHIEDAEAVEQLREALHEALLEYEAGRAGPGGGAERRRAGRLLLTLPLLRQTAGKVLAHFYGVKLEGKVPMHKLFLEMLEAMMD
Outline: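 HepG2 cells were transiently transfected with multiple GAL4-UAS reporter units, then dosed with compound for 24 h. Total RNA was reverse-transcribed, reporter cDNA PCR-amplified and fluorescently labelled, and fragments resolved by capillary electrophoresis; induction was compared with DMSO.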

[10] = target: Estrogen receptor (Homo sapiens) (UniProt P03372); test: ATG_ERa_TRANS: Attagene TRANS-FACTORIAL HepG2 Assay for human Estrogen Receptor alpha (ERa) (AID 2282970; active = hit-call score of the fitted dose curve at least 0.9, where 1 is the maximum); conditions: HepG2 Attagene TRANS ERa GAL4 reporter, mRNA
Chain of Estrogen receptor (Homo sapiens) (P03372 whole entry, looked up, the tested form may be a part): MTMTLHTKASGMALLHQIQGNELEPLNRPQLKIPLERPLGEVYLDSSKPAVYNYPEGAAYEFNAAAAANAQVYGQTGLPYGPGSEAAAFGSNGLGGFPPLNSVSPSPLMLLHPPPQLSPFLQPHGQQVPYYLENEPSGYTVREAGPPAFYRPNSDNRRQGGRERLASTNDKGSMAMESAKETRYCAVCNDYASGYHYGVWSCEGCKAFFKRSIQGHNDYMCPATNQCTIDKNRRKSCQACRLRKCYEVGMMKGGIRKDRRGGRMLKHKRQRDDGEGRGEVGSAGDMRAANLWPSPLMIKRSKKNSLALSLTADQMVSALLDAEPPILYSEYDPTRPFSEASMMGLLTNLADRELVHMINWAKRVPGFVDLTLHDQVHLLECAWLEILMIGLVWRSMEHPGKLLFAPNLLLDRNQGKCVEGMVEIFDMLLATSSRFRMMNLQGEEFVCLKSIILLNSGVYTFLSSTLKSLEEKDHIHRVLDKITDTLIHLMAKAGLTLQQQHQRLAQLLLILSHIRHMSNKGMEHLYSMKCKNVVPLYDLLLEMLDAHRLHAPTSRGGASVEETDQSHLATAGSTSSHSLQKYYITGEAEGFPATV
Outline: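 Transactivation via ERa-Gal4 chimera in HepG2; 24 hour incubation; reporter mRNA detected by fluorescence RT-PCR and capillary electrophoresis.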

Measured: AC50

O=C(O)CCCOc1ccc(Cl)cc1Cl
not listed: [9] | [10]
inactive: all other assays above

COC(=O)c1ccccc1S(=O)(=O)NC(=O)N(C)c1nc(C)nc(OC)n1
inactive: [1] | [2] | [3] | [5] | [6]

CC(C)(C)C(O)C(Oc1ccc(Cl)cc1)n1cncn1 (configuration not stated)
not listed: [7] | [9] | [10]
inactive: all other assays above

CCS(=O)(=O)c1cccnc1S(=O)(=O)NC(=O)Nc1nc(OC)cc(OC)n1
not listed: [7] | [8] | [10]
inactive: all other assays above

O=[N+]([O-])c1c(Cl)c(Cl)c(Cl)c(Cl)c1Cl
active: [1] 29 µM | [4] 50 µM | [10] 50 µM
not listed: [7] | [9]
inactive: all other assays above

CCCN(CCOc1c(Cl)cc(Cl)cc1Cl)C(=O)n1ccnc1
inactive: [1] | [2] | [3] | [5] | [9] | [6] | [8]
active: [6] 19.5 µM

Clc1ccccc1-c1nnc(-c2ccccc2Cl)nn1
not listed: [7] | [9]
inactive: all other assays above

O=C1c2ccccc2C(=O)N1SC(Cl)(Cl)Cl
not listed: [7] | [9]
inactive: all other assays above

CCN(CC)C(=O)SCc1ccc(Cl)cc1
active: [4] 24.8 µM | [10] 32.4 µM
not listed: [5] | [7]
inactive: all other assays above
